Assay outcomes: PubChem BioAssay, several laboratories
VLA-4 inh: inhibition in a human VLA-4 binding assay. VLA-4 expressing cells, ligand binding flow cytometry. inhibition, % (about 7 µM as worked out from the volumes in the protocol). 330,000 tested, 0.2% active. P13612. AID 2557; in the data active = inhibition above about 50%
AI-2 QS mod: modulates the Vibrio harveyi AI-2 quorum sensing system; 300,000 tested, 0.4% active; Vibrio harveyi JMH597 AI-2 luminescence/OD600 ratio, 9 h; stronger effect = lower value; strain lacks LuxN and CqsS sensors; 0 = neutral-control median; activity change, % at 7.5 µM; in the data active = activity change below about -75%, passing the limit was not always enough; inconclusive = no clear call, values can overlap the other calls;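 also: luminescence divided by OD600 gain over 9 h not by final OD600 alone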
Pemphigus Ab inh: inhibitors of pemphigus antibody binding to human desmoglein-3; P32926; DSG3-coupled beads, scFv-anti-DSG3-GFP binding, flow cytometry; stronger effect = lower value; binding (percent of control), % at 10 µM; 310,000 tested, 0.48% active;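 active = binding more than 3 SD below its plate's average and above zero; inconclusive = below that plate limit but binding exactly zero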;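 also: hits lower antibody fragment binding to DSG3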
NTR1 ag: activates human neurotensin receptor 1. 330,000 tested, 0.17% active. activation, % at 20 µM. AID 493036. P30989. NTR1-U2OS beta-arrestin-GFP spot imaging, agonist mode;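 active = activation at or above 40% of the spot to cytoplasm intensity ratio, with at least 20 cells analyzed; inconclusive = wells under 20 cells, flagged as cytotoxic or low count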
JMH597 growth rt: retest: inhibitors of Vibrio harveyi JMH597 growth | growth inhibition, % at 7.5 µM | OD600 absorbance, 9 h; lacks LuxN and CqsS sensors | shares compounds with AI-2 QS mod | 750 tested, 1% active;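 active = every replicate shows growth inhibition above 50%; inconclusive = at least half, but not all, replicates pass that cutoff; inactive = fewer than half of replicates pass it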
BB721 lum counter: retest counter-screen: BB721 constitutive quorum sensing luminescence decrease. shares compounds with AI-2 QS mod. Vibrio harveyi BB721 luminescence, 9 h. inhibition, % at 7.5 µM. 750 tested, 95% active;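 active = inhibition above about 80% in every replicate, not just on average, limit read from the data; inconclusive = at least half of replicates past the limit, but not all; inactive = fewer than half of replicates past the limit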
BB721 growth: retest: blocks Vibrio harveyi BB721 growth; 750 tested, 3% active; AID 2728; shares compounds with AI-2 QS mod; growth inhibition, % at 7.5 µM; OD600 absorbance, 9 h;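 active = every replicate shows growth inhibition above 50%; inconclusive = at least half but not all replicates above 50% inhibition; inactive = under half of replicates above 50% inhibition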
AI-2 QS JMH597: Vibrio harveyi AI-2 signaling luminescence modulation – JMH597 strain, confirmation. shares compounds with AI-2 QS mod. Vibrio harveyi JMH597 AI-2 quorum sensing luminescence, 9 h; luxN and CqsS knockout, AI-2 only. inhibition, % at 7.5 µM. 750 tested, 97% active;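 active = every replicate shows more than 75% inhibition of signal versus neutral control wells; inconclusive = half to three quarters of replicates exceed 75% inhibition; inactive = fewer than half of replicates exceed 75% inhibition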
VLA-4 mod pick: human VLA-4 allosteric modulation in cherry picked compounds | inhibition, % at 6.7 µM | U937 cells, HUTS-21 LIBS mAb binding, flow cytometry; LDV ligand present at threefold Kd | 1,300 tested, 2% active | shares compounds with VLA-4 inh; in the data active = inhibition above about 40%
A number is an active result; n = inactive; u = inconclusive; x = no result shown. A selection: hits, their analogues and other compounds. The true share with any hit is near 1.1%.

SMILES	VLA-4 inh	AI-2 QS mod	Pemphigus Ab inh	NTR1 ag	JMH597 growth rt	BB721 lum counter	BB721 growth	AI-2 QS JMH597	others
COc1cccc(NC(=O)CN(C)C(=O)c2c(C)noc2C)c1	n	x	n	n	x	x	x	x
O=S1(=O)CC(c2ccccc2)=NN=C(c2ccccc2)C1	x	x	n	x	x	x	x	x
CCOC(=O)C1(C(=O)OCC)NC(=O)CC1CC(C)C (stereo unspecified)	x	x	n	x	x	x	x	x
CCCCCc1cc(=O)oc2c(C(CCN3CCCC(C)C3)c3cc(OC)c(OC)c(OC)c3)c(OC)cc(OC)c12 (stereo unspecified)	n	n	n	n	x	x	x	x
CN(C)S(=O)(=O)c1ccc(C(=O)OCCc2ccccc2)cc1	n	-92	n	n	n	96	n	98
CCCCOC(=O)Nc1ccc(S(=O)(=O)Nc2cc(C)nc(C)n2)cc1	n	n	n	n	x	x	x	x
Cc1ccccc1NCCC(=O)Nc1ccc(F)cc1	n	-87.3	n	n	n	95.4	n	96.8
CCCCC(=O)NC(=S)Nc1ccc(S(=O)(=O)N2CCCC2)cc1	n	-84	n	n	n	86	n	92
CCCCNC(=O)Cn1c(=O)oc2cc(S(=O)(=O)N3CC(C)CC(C)C3)ccc21 (stereo unspecified)	n	n	n	n	x	x	x	x	VLA-4 mod pick=n
COc1cc(C(=O)OCC(=O)NCCC2=CCCCC2)cc(OC)c1OC	x	x	n	n	x	x	x	x
O=C(NCc1ccc(Cl)cc1)c1cc2ccccn2n1	n	-84	n	n	n	92	n	95
O=C(CN1C(=O)NC2(CCOc3ccccc32)C1=O)Nc1ccc(F)c(F)c1F (stereo unspecified)	n	-79	n	n	n	87	n	91
O=c1[nH]nc(Sc2ccccc2)c(=S)[nH]1	x	x	n	x	x	x	x	x
CC1CCCC(C)N1CCCNC(=O)c1ccc2nc(N3CCOCC3)sc2c1 (stereo unspecified)	n	n	n	n	x	x	x	x	VLA-4 mod pick=n
O=C(Nc1ccc(Oc2ccccc2)cc1)C1CC1	n	-87.2	x	n	n	98.5	58.7	96.4
CSc1ccc(S(=O)(=O)N2CCC(C(=O)NCc3ccco3)CC2)cc1	n	-90.3	n	n	n	n	n	99.6
O=C(Nc1ccccc1N1CCCC1)c1cc(=O)[nH]c2ccccc12	x	x	n	n	x	x	x	x
CCc1ccc(NC(=O)CCc2ccc(CC)o2)cc1	n	u	n	n	n	n	n	88
Cc1cc2ccccc2n1CCNC(=O)C1CC1	n	n	n	n	x	x	x	x
Cn1c(C(=O)NCCc2c[nH]c3ccccc23)cc2sccc21	n	u	n	n	n	93.3	n	93.7
O=C(Cn1nnc2ccccc2c1=O)Nc1ccc2c(c1)CCC2	n	-93.9	n	n	n	99.4	n	99.5
Nc1nonc1-n1nnc(C(=O)N/N=C/c2ccc(OCc3cccc(Cl)c3)cc2)c1CN1CCCCC1	n	n	n	n	x	x	x	x
Cc1ccc2nc(-c3ccc(F)cc3)nc(SCC(=O)NCC3CCCO3)c2c1 (stereo unspecified)	n	n	x	n	x	x	x	x
Cc1cc(C(=O)OCC(=O)Nc2cc(S(=O)(=O)N3CCOCC3)ccc2Cl)c(C)o1	n	n	n	n	x	x	x	x
N/C(=N\OC(=O)c1cccc2ccccc12)c1cccc([N+](=O)[O-])c1	n	n	n	n	x	x	x	x
SMILES	VLA-4 inh	AI-2 QS mod	Pemphigus Ab inh	NTR1 ag	JMH597 growth rt	BB721 lum counter	BB721 growth	AI-2 QS JMH597	others
Cc1ccccc1OCCOC(=O)c1cc(S(=O)(=O)N2CCCCC2)ccc1N1CCOCC1	n	x	n	n	x	x	x	x
Cc1cccc(Cl)c1NC(=S)N1CCN(c2ccc([N+](=O)[O-])cn2)CC1	n	n	n	n	x	x	x	x
Cc1nc(N/N=C/c2cccc([N+](=O)[O-])c2)cc(N2CCCCC2)n1	x	x	n	x	x	x	x	x
OCC1OC(n2cnc3c(NCCc4ccccc4)ncnc32)C(O)C1O (stereo unspecified)	n	n	n	n	x	x	x	x	VLA-4 mod pick=n
CCN(c1ccc(NC(=O)CN2C(=O)NC3(CCOc4ccccc43)C2=O)cc1)C(C)C (stereo unspecified)	n	-82	n	n	n	u	n	90
COc1ccc(Cc2nnc(CCc3ccccc3)s2)cc1	n	u	n	n	n	78.3	n	86.4
CC1CCN(c2nc3ccc(C(=O)NCCCN4CCCCC4C)cc3s2)CC1 (stereo unspecified)	n	n	n	n	x	x	x	x	VLA-4 mod pick=n
Clc1cccc(CSc2ccc(-c3cccnc3)nn2)c1	n	-91.3	n	n	n	97.2	n	98.0
COc1ccc(NCc2cc(=O)oc3cc(NC(C)=O)ccc23)cc1	n	-81	n	n	n	88	n	93
Cc1cccc(OCC(=O)O/N=C(\N)c2ccccn2)c1	n	-91	n	n	n	93	n	96
O=C(Cc1ccsc1)Nc1ccc(S(=O)(=O)C(F)F)cc1	n	-87	n	n	n	97	n	100
CCCCC(Br)C(=O)Nc1ccc(S(=O)(=O)Nc2cc(C)nc(C)n2)cc1 (stereo unspecified)	n	-86	n	n	n	88	n	90
Cc1ccc(O)c(NC(=O)CSc2ccc(Cl)cc2)c1	n	-87	3.0	n	n	93	n	95
CCCOc1ccc(N2C(=O)CC(SCC(N)C(=O)OCC)C2=O)cc1 (stereo unspecified)	n	n	n	n	x	x	x	x
O=S(=O)(c1ccc(N2CCN(S(=O)(=O)c3ccccc3)CC2)nc1)N1CCCC1	n	n	n	n	x	x	x	x
COc1ccc(CNc2ccc(C(=O)O)cc2)cc1	n	-95	x	n	n	99	n	99
CC(CNC(=O)c1cc(COc2c(F)cccc2F)on1)Oc1cccnc1 (stereo unspecified)	n	-91	n	n	n	94	n	96
O=C(CCc1ccccc1)NCc1ccccc1	n	n	n	n	x	x	x	x
COc1ccc(C(=O)Cn2nnc(-c3ccccc3F)n2)cc1	n	-86	n	n	n	95	n	97
O=C(CN1C(=O)NC2(CCc3ccccc32)C1=O)Nc1cccc(F)c1 (stereo unspecified)	n	-84	n	n	n	92	n	95
COc1cccc(C(=O)OCC(=O)NCCC2=CCCCC2)c1	n	x	n	n	x	x	x	x	VLA-4 mod pick=n
Cc1ccc(CCC(=O)Nc2ccc(C#N)cc2)o1	n	-79.9	n	n	n	90.3	n	92.9
O=C(COc1cccc(C(F)(F)F)c1)Nc1ccc(S(=O)(=O)N2CCCC2)cc1	n	-93.0	n	n	n	98.3	n	u
Cc1cc(C)cc(OCC(=O)O/N=C(\N)c2cccnc2)c1	x	-96	n	x	n	98	n	98
O=C(CSc1nc2nc(-c3cccs3)cc(C(F)(F)F)c2c(=O)[nH]1)Nc1c(F)c(F)c(F)c(F)c1F	n	n	n	n	x	x	x	x
O=C(COn1nnc2ccc(Cl)cc21)NCc1ccccc1	n	-89	x	n	n	96	n	97
CSc1ncccc1C(=O)OCC(=O)Nc1ccc(S(=O)(=O)N2CCCC2)cc1	n	-92	n	n	n	98	n	99	VLA-4 mod pick=n
CCN(Cc1ccccc1)N=Nc1ccccc1	x	x	n	x	x	x	x	x
